Source: PubChem BioAssay AID1159580 (chemical genetic matrix, 2015)
Values joined by “and” are separate entries in the source; they are usually repeats but may differ in a detail not shown here. Equal entries are not always repeated. Hit rate of the full screen: of about 5,500 compounds, about 2,000 (36%) were called active. About 18% were inconclusive and are not listed. Cut-off read from the data, not from the text of the source: active = normalized growth mostly below about 0.91 (no sharp cut-off); inconclusive = no clear call, values can overlap the other calls; inactive = mostly above about 0.92. The list shows a part of the results.

Test: chemical genetic growth profiling, strain panel (AID 1159580);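 note: tested at 20 µM; growth read once vehicle control cultures reached saturation at 30 °C; 1 = growth at the plate median or of vehicle wells; lower values mean less growth of the strain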
Conditions: S. cerevisiae deletion strains, growth OD

Measured: normalized growth

COc1cc2c(cc1O)CC1c3c(cc(O)c(OC)c3-2)CCN1C (centres undefined)
inactive: locus YAL021C, strain ccr4, stronger effect = lower value 1.02 | locus YAL026C, strain drs2, stronger effect = lower value 1.03 | locus YAL030W, strain snc1, stronger effect = lower value 1.01 | locus YBL061C, strain skt5, stronger effect = lower value 1.02 | locus YBR009C, strain hhf1, stronger effect = lower value 1.03 | locus YBR021W, strain FUR4, stronger effect = lower value 0.993 | locus YBR023C, strain chs3, stronger effect = lower value 1.02 | locus YBR171W, strain sec66, stronger effect = lower value 1.01 | locus YBR229C, strain ROT2, stronger effect = lower value 0.999 | locus YBR231C, strain swc5, stronger effect = lower value 1.01 | locus YBR279W, strain paf1, stronger effect = lower value 1.01 | locus YCL011C, strain gbp2, stronger effect = lower value 1.02 | locus YCL016C, strain dcc1, stronger effect = lower value 1 | locus YCL029C, strain bik1, stronger effect = lower value 0.994 | locus YCL061C, strain MRC1, stronger effect = lower value 1.01 | locus YCL069W, strain vba3, stronger effect = lower value 1.01 | locus YCR088W, strain abp1, stronger effect = lower value 1.01 | locus YDL005C, strain med2, stronger effect = lower value 1.03 | locus YDL035C, strain GPR1, stronger effect = lower value 1 | locus YDL040C, strain nat1, stronger effect = lower value 1.01 | locus YDL074C, strain BRE1, stronger effect = lower value 1 | locus YDL101C, strain DUN1, stronger effect = lower value 0.996 | locus YDL185W, strain tfp1, stronger effect = lower value 0.991 | locus YDL192W, strain arf1, stronger effect = lower value 0.996 | locus YDR001C, strain nth1, stronger effect = lower value 1.01 | locus YDR069C, strain doa4, stronger effect = lower value 1.04 | locus YDR101C, strain arx1, stronger effect = lower value 0.98 | locus YDR137W, strain rgp1, stronger effect = lower value 1.04 | locus YDR159W, strain sac3, stronger effect = lower value 1.04 | locus YDR162C, strain NBP2, stronger effect = lower value 1 | locus YDR195W, strain ref2 0.999 | locus YDR297W, strain sur2, stronger effect = lower value 1.01 | locus YDR318W, strain mcm21, stronger effect = lower value 1 | locus YDR334W, strain swr1, stronger effect = lower value 1.01 | locus YDR335W, strain msn5, stronger effect = lower value 1.01 | locus YDR388W, stronger effect = lower value 0.996 | locus YDR392W, strain spt3, stronger effect = lower value 0.95 | locus YDR502C, strain sam2, stronger effect = lower value 0.993 | locus YEL003W, strain gim4, stronger effect = lower value 1.02 | locus YEL037C, strain rad23, stronger effect = lower value 1.01 | locus YEL061C, strain CIN8 (second series), stronger effect = lower value 1.01 | locus YEL061C, strain CIN8, stronger effect = lower value 0.998 | locus YER015W, strain faa2, stronger effect = lower value 1.01 | locus YER016W, strain bim1, stronger effect = lower value 1.02 | locus YER110C, stronger effect = lower value 0.997 | locus YER111C, strain swi4, stronger effect = lower value 1.01 | locus YER155C, strain BEM2 (second series), stronger effect = lower value 1.03 | locus YER155C, strain BEM2, stronger effect = lower value 1 | locus YER167W, strain BCK2, stronger effect = lower value 1 | locus YFR010W, strain ubp6, stronger effect = lower value 1.02 | locus YGL078C, strain dbp3, stronger effect = lower value 0.997 | locus YGL086W, strain mad1, stronger effect = lower value 0.978 | locus YGL167C, strain pmr1, stronger effect = lower value 1 | locus YGL173C, strain kem1, stronger effect = lower value 1.02 | locus YGL227W, strain vid30, stronger effect = lower value 1.02 | locus YGL240W, strain doc1, stronger effect = lower value 1.01 | locus YGL248W, strain PDE1, stronger effect = lower value 1.01 | locus YGL253W, strain hxk2, stronger effect = lower value 1 | locus YGR135W, strain pre9, stronger effect = lower value 0.986 | locus YGR252W, strain gcn5, stronger effect = lower value 0.917 | locus YHR013C, strain ard1, stronger effect = lower value 1 | locus YHR027C, strain rpn1, stronger effect = lower value 1.02 | locus YHR030C, strain SLT2, stronger effect = lower value 1.01 and 0.986 | locus YHR079C, strain IRE1 (second series), stronger effect = lower value 0.993 | locus YHR079C, strain IRE1, stronger effect = lower value 1.01 | locus YHR094C, strain hxt1, stronger effect = lower value 1 | locus YHR129C, strain ARP1, stronger effect = lower value 0.994 | locus YHR142W, strain chs7, stronger effect = lower value 0.996 | locus YHR200W, strain rpn10, stronger effect = lower value 0.988 | locus YIL066C, strain RNR3, stronger effect = lower value 1.01 | locus YIL073C, strain SPO22, stronger effect = lower value 1.03 | locus YIL125W, strain kgd1, stronger effect = lower value 0.986 | locus YIR030C, strain dcg1, stronger effect = lower value 0.992 | locus YJL092W, strain hpr5, stronger effect = lower value 1.01 | locus YJL095W, strain BCK1 (second series), stronger effect = lower value 0.988 | locus YJL095W, strain BCK1, stronger effect = lower value 1.01 and 0.996 | locus YJL115W, strain asf1, stronger effect = lower value 1.02 | locus YJL129C, strain trk1, stronger effect = lower value 1.02 | locus YJL134W, strain LCB3, stronger effect = lower value 1.01 | locus YJL154C, strain vps35, stronger effect = lower value 1.01 | locus YJL164C, strain tpk1, stronger effect = lower value 1.01 | locus YJL166W, strain qcr8, stronger effect = lower value 1.01 | locus YJL168C, strain set2, stronger effect = lower value 0.988 | locus YJL187C, strain SWE1 (second series), stronger effect = lower value 0.998 | locus YJL187C, strain SWE1, stronger effect = lower value 1 | locus YJR043C, strain POL32, stronger effect = lower value 0.987 | locus YJR066W, strain TOR1, stronger effect = lower value 0.946 | locus YJR075W, strain HOC1, stronger effect = lower value 1.01 | locus YKL009W, strain mrt4, stronger effect = lower value 1 | locus YKL068W, stronger effect = lower value 1.01 | locus YKL085W, strain MDH1 (second series), stronger effect = lower value 0.994 | locus YKL085W, strain MDH1, stronger effect = lower value 0.994 | locus YKL160W, strain elf1, stronger effect = lower value 1.01 | locus YKR001C, strain vps1, stronger effect = lower value 1.01 | locus YKR026C, strain gcn3, stronger effect = lower value 0.983 | locus YKR091W, strain srl3, stronger effect = lower value 1.01 | locus YLL001W, strain dnm1, stronger effect = lower value 1 | locus YLL026W, stronger effect = lower value 1.02 | locus YLL041C, strain sdh2, stronger effect = lower value 1.01 | locus YLR027C, strain aat2, stronger effect = lower value 1.01 | locus YLR039C, strain RIC1, stronger effect = lower value 1.01 | locus YLR058C, strain SHM2, stronger effect = lower value 1.01 | locus YLR102C, strain apc9, stronger effect = lower value 0.998 | locus YLR113W, strain HOG1, stronger effect = lower value 0.994 | locus YLR221C, strain rsa3, stronger effect = lower value 1.01 | locus YLR258W, strain gsy2, stronger effect = lower value 1.02 | locus YLR262C, strain YPT6 (second series), stronger effect = lower value 1.03 | locus YLR262C, strain YPT6, stronger effect = lower value 1.01 | locus YLR268W, strain sec22, stronger effect = lower value 0.976 | locus YLR320W, strain mms22, stronger effect = lower value 1.02 | locus YLR330W, strain CHS5, stronger effect = lower value 1.01 | locus YLR342W, strain FKS1 (second series), stronger effect = lower value 0.998 | locus YLR342W, strain FKS1, stronger effect = lower value 1 | locus YLR357W, strain rsc2, stronger effect = lower value 1.04 | locus YLR370C, strain arc18, stronger effect = lower value 1.03 | locus YLR371W, strain rom2, stronger effect = lower value 0.996 | locus YLR384C, strain iki3, stronger effect = lower value 1.02 | locus YLR418C, strain cdc73, stronger effect = lower value 0.98 | locus YML016C, strain PPZ1, stronger effect = lower value 1 | locus YML032C, strain rad52, stronger effect = lower value 1 | locus YML120C, strain ndi1, stronger effect = lower value 1.01 | locus YML124C, strain tub3, stronger effect = lower value 0.992 | locus YMR058W, strain fet3, stronger effect = lower value 1.01 | locus YMR078C, strain ctf18, stronger effect = lower value 1 | locus YMR125W, strain sto1, stronger effect = lower value 1.03 | locus YMR129W, stronger effect = lower value 1.03 | locus YMR205C, strain PFK2, stronger effect = lower value 1.05 | locus YMR223W, strain ubp8, stronger effect = lower value 0.986 | locus YMR231W, strain pep5, stronger effect = lower value 1.01 | locus YMR263W, strain SAP30, stronger effect = lower value 1 | locus YMR307W, strain GAS1, stronger effect = lower value 0.997 | locus YNL067W, strain RPL9B, stronger effect = lower value 0.998 | locus YNL071W, strain lat1, stronger effect = lower value 1.02 | locus YNL183C, strain NPR1, stronger effect = lower value 0.951 | locus YNL209W, strain ssb2, stronger effect = lower value 1.01 | locus YNL233W, strain BNI4, stronger effect = lower value 0.992 | locus YNL248C, strain rpa49, stronger effect = lower value 1 | locus YNL250W, strain rad50, stronger effect = lower value 1 | locus YNL271C, strain bni1, stronger effect = lower value 0.992 | locus YNL298W, strain CLA4, stronger effect = lower value 0.995 | locus YNL307C, strain MCK1, stronger effect = lower value 0.994 | locus YNL322C, strain KRE1 (second series), stronger effect = lower value 1.01 | locus YNL322C, strain KRE1, stronger effect = lower value 1 | locus YNR049C, strain mso1, stronger effect = lower value 1.01 | locus YNR052C, strain pop2, stronger effect = lower value 1.01 | locus YOL012C, strain htz1 0.764 | locus YOL147C, strain pex11, stronger effect = lower value 0.998 | locus YOR001W, strain rrp6, stronger effect = lower value 1.01 | locus YOR061W, strain CKA2, stronger effect = lower value 1.01 | locus YOR069W, strain VPS5, stronger effect = lower value 1 | locus YOR070C, strain gyp1, stronger effect = lower value 1.02 | locus YOR080W, strain dia2, stronger effect = lower value 1.01 | locus YOR083W, strain WHI5, stronger effect = lower value 0.997 | locus YOR106W, strain vam3, stronger effect = lower value 1.03 | locus YOR136W, strain idh2, stronger effect = lower value 0.99 | locus YOR144C, strain elg1, stronger effect = lower value 0.993 | locus YOR184W, strain ser1, stronger effect = lower value 0.992 | locus YOR231W, strain MKK1, stronger effect = lower value 1 | locus YOR265W, strain rbl2, stronger effect = lower value 1 | locus YOR270C, strain vph1, stronger effect = lower value 1.06 | locus YOR290C, strain snf2, stronger effect = lower value 0.999 | locus YOR316C, strain cot1, stronger effect = lower value 1 | locus YPL051W, strain arl3, stronger effect = lower value 0.994 | locus YPL055C, strain LGE1, stronger effect = lower value 0.988 | locus YPL078C, strain atp4, stronger effect = lower value 1.01 | locus YPL106C, strain sse1, stronger effect = lower value 1.04 | locus YPL240C, strain hsp82, stronger effect = lower value 1.01 | locus YPL241C, strain CIN2, stronger effect = lower value 1 | locus YPL256C, strain CLN2, stronger effect = lower value 0.961 | locus YPR119W, strain clb2, stronger effect = lower value 0.998 | locus YPR141C, strain kar3, stronger effect = lower value 0.985 | locus YPR163C, strain tif3, stronger effect = lower value 0.996 | locus YPR167C, strain met16, stronger effect = lower value 1 | strain wtn01, stronger effect = lower value 0.97
